{
  "source": "PubChem BioAssay (NCATS)",
  "note": "Records with an inconclusive call do not appear. Where a call stands in place of a potency, no number is given. Calls of active or inactive are those of the source. Calls come from the whole dose curve; as a rule, active = well fitted inhibition curve with a large enough effect; inconclusive = small, poorly fitted or top-dose-only effect; inactive = flat fitted curve, though single readings scatter.",
  "data": [
    {"target": "Glutathione peroxidase 1 (Homo sapiens) (UniProt P07203)", "sequence (P07203 whole entry, looked up)": "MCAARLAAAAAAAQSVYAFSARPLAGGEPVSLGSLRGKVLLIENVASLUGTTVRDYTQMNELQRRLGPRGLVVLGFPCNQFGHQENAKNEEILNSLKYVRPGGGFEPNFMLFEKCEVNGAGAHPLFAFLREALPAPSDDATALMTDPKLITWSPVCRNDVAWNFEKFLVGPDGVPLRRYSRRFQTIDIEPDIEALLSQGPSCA", "experiment": "Primary qHTS Assay for Inhibitors of Recombinant Selenoprotein Glutathione Peroxidase 1 (GPX1) (AID 1845191); note: nearly all actives have a fitted effect of over 65% in size; note: potency is the fitted concentration of half-maximal effect", "details": "recombinant GPX1, GR-coupled NADPH fluorescence, 15 min; series mostly up to 48.8 µM", "from_the_text": "Assay Provider: Elias S.J. Arner MD PhD.\nDepartment of Medical Biochemistry and Biophysics\nKarolinska Institutet, Solna, Stockholm, Sweden\nSelenoprotein glutathione peroxidases (GPX), like the ubiquitously expressed GPX1 and the ferroptosis modulator GPX4, enact their antioxidant activities by reducing hydroperoxides using glutathione. […] GPX1 and GPX4 inhibitors have thus shown promise as anti-cancer agents. Existing inhibitors are often promiscuous, or modulate GPX activity only indirectly, so novel direct inhibitors identified through screening against GPX1 and GPX4 could be valuable. Here, we developed optimized glutathione reductase (GR)-coupled GPX assays for the biochemical high-throughput screen (HTS) of almost 12,000 compounds with known mechanisms of action. Initial hits were triaged using a GR counter-screen, assessed for isoform specificity using a separate GPX2 assay, and were assessed for general selenocysteine-targeting activity using a thioredoxin reductase (TXNRD1) assay. With this suite of assays, we identified novel GPX1/GPX2- and GPX4-specific inhibitors and can here present a validated pipeline for future discovery research for selenoprotein-targeting agents.\nSEQUENCE No. (e.g., 1, 2, 3, etc.); […] (e.g., Cells, Incubation, Reagent, etc.); VALUE; DESCRIPTION.\n1; Reagent 1; 3 uL; GPx1 enzyme or no enzyme control in 1536-well, black, solid Greiner assay plate.\n2; Compound; 25 nL; Kalypsis pin tool (Wako USA) equipped with a 1536-well pin head.\n3; Incubation; 30 min; room temperature.\n4; Reagent 2; 1 uL; 10 nM GPX1, 1 mM GSH, 0.5 mM CHP, 0.5 mM NADPH, 100 nM GR, 0.01% BSA substrate\n5; Detection; Fluorescence; ViewLux microplate reader, excitation 340 nm and emission 450 nm.\n6; Incubation; 15 min; room temperature.\n7; Detection; Fluorescence; ViewLux microplate reader, excitation 340 nm and emission 450 nm.\nNOTES (numbers refer to Sequence numbers above)\n1. 3 uL of 16.66 nM GPX1 and 0.016% BSA in assay buffer (50 mM Tris-HCl, 2 mM EDTA (pH 7.5), 150 mM NaCl) was added to columns 3-48 of 1536-well assay plates using a BioRAPTR Flying Reagent Dispenser (Let's Go Robotics (LGR), Carlsbad, CA). A no-enzyme control (0.01% BSA in TES assay buffer) was added to columns 1-2.\n2. 25 nL of test compounds and DMSO controls were added to each well with a pin tool (Kalypsys).\n3. The assay plates were incubated for 30 minutes at room temperature.\n4. 1 uL of master mix (500 nM glutathione reductase (GR), 5 mM reduced glutathione (GSH), 2.5 mM NADPH in assay buffer) was added. 1 uL of cumene hydroperoxide (CHP) ([2.5 mM] in 50% EtOH) was then added within 5 minutes to initiate the reaction. Final concentrations were: 10 nM GPX1, 1 mM GSH, 0.5 mM CHP, 0.5 mM NADPH, 100 nM GR, 0.01% BSA.\n5. Initial fluorescence readout (t=0) at 340/450 nm was measured using a ViewLux multimodal detector (PerkinElmer, Waltham, MA).\n7. Endpoint fluorescence readout (t=15) at 340/450 nm was measured 15 min after room temperature incubation.", "values": [
      {"molecule": "CNC(C)[C@@H](O)c1ccc(O)cc1", "note": "(stereo not given in full)", "Potency": "inactive"},
      {"molecule": "N#CC(O[C@@H]1O[C@H](CO[C@@H]2O[C@H](CO)[C@@H](O)[C@H](O)[C@H]2O)[C@@H](O)[C@H](O)[C@H]1O)c1ccccc1", "note": "(stereo not given in full)", "Potency": "inactive"},
      {"molecule": "O=c1ccc2cc(O[C@@H]3O[C@H](CO)[C@H](O)[C@H](O)[C@H]3O)c(O)cc2o1", "Potency": "16.1 µM (active)"},
      {"molecule": "Cn1c(/C=C/CO)c(CO)c2c1C(=O)C=C(N1CC1)C2=O", "Potency": "inactive"},
      {"molecule": "C[N+]1([O-])[C@H]2CC(OC(=O)C(CO)c3ccccc3)C[C@H]1[C@H]1O[C@H]12", "note": "(stereo not given in full)", "Potency": "inactive"},
      {"molecule": "COc1cc2cc(c1Cl)N(C)C(=O)C[C@H](OC(=O)C(C)C)[C@]1(C)O[C@@H]1[C@H](C)[C@@H]1C[C@@](O)(NC(=O)O1)[C@H](OC)/C=C/C=C(\\C)C2", "Potency": "inactive"},
      {"molecule": "C/C=C(\\C)C(=O)N[C@@H](c1ccccc1)[C@@H](O)C(=O)O[C@H]1C[C@@]2(O)[C@@H](OC(=O)c3ccccc3)[C@@H]3[C@]4(OC(C)=O)CO[C@@H]4C[C@H](O)[C@@]3(C)C(=O)[C@H](OC(C)=O)C(=C1C)C2(C)C", "Potency": "inactive"},
      {"molecule": "C=C/C=C\\CC1=C(C)[C@@H](OC(=O)[C@H]2[C@H](C=C(C)C)C2(C)C)CC1=O", "Potency": "inactive"},
      {"molecule": "C[C@@]12OC(=O)[C@]1([C@@H](O)[C@@H]1C=CCCC1)NC(=O)[C@@H]2CCCl", "Potency": "inactive"},
      {"molecule": "CN(C(=O)/C=C/c1ccoc1)[C@@H]1CC[C@@]2(O)[C@H]3Cc4ccc(O)c5c4[C@@]2(CCN3CC2CC2)[C@H]1O5", "Potency": "inactive"},
      {"molecule": "CC[N+]1(C)C2CC(OC(=O)[C@H](CO)c3ccccc3)CC1[C@@H]1O[C@H]21", "note": "(stereo not given in full)", "Potency": "inactive"},
      {"molecule": "CC(C)[C@]12O[C@H]1[C@@H]1O[C@@]13[C@@]1(C)CCC4=C(COC4=O)[C@@H]1C[C@@H]1O[C@@]13C2=O", "Potency": "inactive"},
      {"molecule": "CCN1C[C@@]2(COC)C3[C@@H](OC)C4[C@@H]1[C@@]3(C1C[C@]3(O)[C@H](OC(=O)c5ccccc5)C1[C@]4(OC(C)=O)[C@@H](O)[C@@H]3OC)[C@@H](OC)C[C@H]2O", "note": "(stereo not given in full)", "Potency": "inactive"},
      {"molecule": "C=C/C=C/CC1=C(C)[C@H](OC(=O)[C@H]2[C@H](/C=C(\\C)C(=O)OC)C2(C)C)CC1=O", "Potency": "inactive"},
      {"molecule": "C[C@]12CC[C@H](O)C[C@H]1CCC1C2CC[C@]2(C)[C@@H](c3ccc(=O)oc3)C[C@H]3O[C@]132", "note": "(stereo not given in full)", "Potency": "inactive"},
      {"molecule": "Cc1c(N)nc([C@H](CC(N)=O)NC[C@@H](N)C(N)=O)nc1C(=O)N[C@H](C(=O)N[C@@H](C)[C@H](O)[C@@H](C)C(=O)N[C@@H](C(=O)NCCc1nc(-c2nc(C(=O)NCCC[S+](C)C)cs2)cs1)[C@@H](C)O)C(O[C@H]1O[C@H](CO)[C@H](O)[C@@H](O)[C@H]1O[C@H]1O[C@H](CO)[C@@H](O)[C@H](OC(N)=O)[C@@H]1O)c1cnc[nH]1", "note": "(stereo not given in full)", "Potency": "inactive"},
      {"molecule": "CN1C(=O)[C@@H](NC(=O)[C@H](CCC(F)(F)F)[C@H](CCC(F)(F)F)C(N)=O)N=C(c2ccccc2)c2ccccc21", "Potency": "inactive"},
      {"molecule": "CC1(C)[C@H](C=C(Cl)Cl)[C@@H]1C(=O)OCc1c(F)c(F)cc(F)c1F", "Potency": "inactive"},
      {"molecule": "Fc1cccc(Br)c1NC1=NCCN1", "Potency": "inactive"},
      {"molecule": "CNC(C)CC1CCCC1", "note": "(stereo not given)", "Potency": "inactive"},
      {"molecule": "COC1(O[C@H]2CC[C@H]3[C@@H]4CC[C@H]5C[C@@H]6S[C@@H]6C[C@]5(C)[C@H]4CC[C@]23C)CCCC1", "Potency": "inactive"},
      {"molecule": "O=C(O)CNC(=O)C1C(=O)N(C2CCCCC2)C(=O)N(C2CCCCC2)C1=O", "Potency": "inactive"},
      {"molecule": "CO[C@@H](COC(N)=O)C1=C(N2CC2)C(=O)C(C)=C(N2CC2)C1=O", "Potency": "inactive"},
      {"molecule": "Cn1c(COP(=O)(NCCBr)NCCBr)cnc1[N+](=O)[O-]", "Potency": "inactive"},
      {"molecule": "CCCCOc1ccc(C[N+]2(C)C3CCC2CC(OC(=O)[C@H](CO)c2ccccc2)C3)cc1", "note": "(stereo not given in full)", "Potency": "inactive"},
      {"molecule": "CCC[C@@H]1CC(=O)N([C@@H](CC)C(N)=O)C1", "Potency": "inactive"},
      {"molecule": "C=C[C@H]1CN2CC[C@H]1C[C@@H]2[C@@H](OC(=O)OCC)c1ccnc2ccc(OC)cc12", "Potency": "inactive"},
      {"molecule": "O1[As]2O[As]1O2", "Potency": "inactive"},
      {"molecule": "CC(C)(NC(=O)O[C@@H]1CN2CCC1CC2)c1csc(-c2ccc(F)cc2)n1", "Potency": "inactive"},
      {"molecule": "C[C@H]1[C@H](O)[C@@H](C)/C=C/C=C/CC/C=C/C=C/C=C/C=C/[C@H](O[C@@H]2O[C@H](C)[C@@H](O)[C@H](N)[C@@H]2O)C[C@@H]2O[C@](O)(C[C@@H](O)[C@H](O)CC[C@@H](O)C[C@@H](O)C[C@@H](O)CC(=O)O[C@H]1C)C[C@H](O)[C@H]2C(=O)O", "Potency": "inactive"},
      {"molecule": "O=C(O)c1ccnc2cc(C(OCCN3CCC(F)(F)CC3)c3ccccc3Cl)[nH]c12", "note": "(stereo not given)", "Potency": "inactive"},
      {"molecule": "NCCS[As](SCCN)c1ccc(Nc2nc(N)nc(N)n2)cc1", "Potency": "inactive"},
      {"molecule": "CO[C@H]1CCC(O[C@H]2C[C@H]([C@]3(C)CC[C@]4(C[C@H](O)[C@@H](C)[C@@H]([C@@H](C)/C=C(\\C)C(=O)[C@H](C)C[C@H](C)C(=O)O)O4)O3)O[C@]3(O[C@@H]([C@H]4O[C@@](O)(CO)[C@H](C)C[C@@H]4C)C[C@@H]3C)[C@@H]2C)O[C@@H]1C", "note": "(stereo not given in full)", "Potency": "inactive"},
      {"molecule": "O=C(CBr)N1CC([N+](=O)[O-])([N+](=O)[O-])C1", "Potency": "inactive"},
      {"molecule": "CN1CCC2=C(C1)C(c1ccccc1)c1ccccc12", "note": "(stereo not given)", "Potency": "inactive"},
      {"molecule": "CC(C)=CCCC1(C)C=Cc2c(O)c3c(c(CC=C(C)C)c2O1)OC12C(=CC4CC1C(C)(C)OC2(C/C=C(/C)C(=O)O)C4=O)C3=O", "note": "(stereo not given)", "Potency": "inactive"},
      {"molecule": "C=C(C)[C@@H]1CCC(C)=C[C@H]1c1c(O)cc(CCCCC)cc1O", "Potency": "inactive"},
      {"molecule": "Cc1cc(C2=NOC(c3cc(Cl)cc(Cl)c3)(C(F)(F)F)C2)ccc1C(=O)NCC(=O)NCC(F)(F)F", "note": "(stereo not given)", "Potency": "inactive"},
      {"molecule": "COC(=O)[C@@]12OC[C@]34[C@H]([C@@H](O)[C@@H]1O)[C@@]1(C)CC(=O)C(O)=C(C)[C@@H]1C[C@H]3OC(=O)[C@H](OC(=O)/C=C(\\C)C(C)C)[C@@H]24", "Potency": "inactive"},
      {"molecule": "CC1CCCC(O)CCCCCc2cc(O)cc(O)c2C(=O)O1", "note": "(stereo not given)", "Potency": "inactive"}
    ]}
  ]
}
